Test results taken from PubChem BioAssay (NCI).
The panel holds about 83,000 compounds, 20% with a hit somewhere; the sample as a whole holds those more often.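 Growth was measured after 48 h exposure to one concentration of compound in 96-well plates. Values under 10 count as active.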 The source made the active and inactive calls.

Key:
Assay in all cases: NCI-60 one-dose screen, 48 h (100 = growth as untreated, 0 = no growth, -100 = all killed)
Details in all cases: 10 µM unless noted
NCI-H23 lung = tested on: NCI-H23 lung
NCI-H226 lung = tested on: NCI-H226 lung
NCI-H322M lung = tested on: NCI-H322M lung
HOP-62 NSCLC = tested on: HOP-62 NSCLC
NCI-H460 lung = tested on: NCI-H460 lung
HOP-92 NSCLC = tested on: HOP-92 NSCLC
NCI-H522 lung = tested on: NCI-H522 lung
A549/ATCC NSCLC = tested on: A549/ATCC NSCLC
786-0 renal = tested on: 786-0 renal
COLO 205 colon = tested on: COLO 205 colon
DU-145 prostate = tested on: DU-145 prostate
K-562 leukemia = tested on: K-562 leukemia
MALME-3M melanoma = tested on: MALME-3M melanoma
MDA-MB-231 breast = tested on: MDA-MB-231 breast
RXF 393 renal = tested on: RXF 393 renal
SF-268 CNS = tested on: SF-268 CNS
SF-295 CNS = tested on: SF-295 CNS
SF-539 CNS = tested on: SF-539 CNS
UACC-257 melanoma = tested on: UACC-257 melanoma
M14 melanoma = tested on: M14 melanoma

Measured: growth

O=C1c2cc3c(cc2-c2c1c1cc(F)c(F)cc1c(=O)n2CCCn1ccnc1)OCO3
active: NCI-H23 lung -11.2% | NCI-H226 lung -59.4% | HOP-62 NSCLC 1.96% | NCI-H460 lung -26% | HOP-92 NSCLC -7.1% | NCI-H522 lung -26.9% | A549/ATCC NSCLC -93.5% | 786-0 renal 8.02% | COLO 205 colon -4.37% | DU-145 prostate 9.97% | K-562 leukemia 8.61% | MALME-3M melanoma -4.79% | RXF 393 renal -22.4% | SF-295 CNS -12.4% | SF-539 CNS -19.7% | UACC-257 melanoma -28.9% | M14 melanoma 8.25%
inactive: NCI-H322M lung 14.5% | MDA-MB-231 breast 13.9% | SF-268 CNS 13.4%

CCOC(=O)c1sc2nc(-c3cccc(O)c3)nc(N3CCOCC3)c2c1C
inactive: NCI-H23 lung 69.3% | NCI-H226 lung 82.8% | NCI-H322M lung 70.7% | HOP-62 NSCLC 68.5% | NCI-H460 lung 68.2% | HOP-92 NSCLC 30.8% | NCI-H522 lung 46.1% | A549/ATCC NSCLC 47.4% | 786-0 renal 67.7% | COLO 205 colon 105% | DU-145 prostate 38.9% | K-562 leukemia 60.5% | MALME-3M melanoma 62.7% | MDA-MB-231 breast 47.6% | RXF 393 renal 18.4% | SF-268 CNS 48.9% | SF-295 CNS 81% | SF-539 CNS 51.3% | UACC-257 melanoma 82.6% | M14 melanoma 69.2%

O=C1c2cccc3cccc(c23)C(=O)N1CCCCCN1CCN(CCCCCOc2ccc(-c3nc4ccc(N5CCOCC5)cc4[nH]3)cc2)CC1
inactive: NCI-H23 lung 98.9% | NCI-H226 lung 78.9% | NCI-H322M lung 103% | HOP-62 NSCLC 97.4% | NCI-H460 lung 27.5% | HOP-92 NSCLC 49.2% | NCI-H522 lung 73.7% | A549/ATCC NSCLC 21.3% | 786-0 renal 109% | COLO 205 colon 96.5% | DU-145 prostate 97.4% | K-562 leukemia 19.6% | MALME-3M melanoma 82.6% | MDA-MB-231 breast 108% | SF-268 CNS 136% | SF-295 CNS 16.3% | SF-539 CNS 54.4% | UACC-257 melanoma 56.3% | M14 melanoma 50.6%
active: RXF 393 renal -11.5%

O=c1cc(CSc2nnc(SCc3cc(=O)oc4c3ccc3ccccc34)o2)c2ccc3ccccc3c2o1
inactive: NCI-H23 lung 89.9% | NCI-H226 lung 83.6% | NCI-H322M lung 93.3% | HOP-62 NSCLC 99.2% | NCI-H460 lung 104% | HOP-92 NSCLC 97.6% | NCI-H522 lung 70.1% | A549/ATCC NSCLC 89.3% | 786-0 renal 109% | COLO 205 colon 106% | DU-145 prostate 109% | K-562 leukemia 97.7% | MALME-3M melanoma 102% | MDA-MB-231 breast 95.8% | RXF 393 renal 119% | SF-268 CNS 96.7% | SF-295 CNS 96.1% | SF-539 CNS 101% | UACC-257 melanoma 93.6% | M14 melanoma 103%

COc1ccc(Nc2nc(SC)nc(-c3cccc([N+](=O)[O-])c3)c2C#N)cc1
inactive: NCI-H23 lung 73.6% | NCI-H226 lung 18.3% | NCI-H322M lung 65.8% | HOP-62 NSCLC 44.5% | NCI-H460 lung 30.4% | HOP-92 NSCLC 61.3% | NCI-H522 lung 80.8% | A549/ATCC NSCLC 31.4% | 786-0 renal 21.8% | COLO 205 colon 81.5% | DU-145 prostate 80.6% | K-562 leukemia 93.6% | MALME-3M melanoma 61.7% | MDA-MB-231 breast 45.1% | RXF 393 renal 60% | SF-268 CNS 71.6% | SF-295 CNS 69.3% | SF-539 CNS 69% | UACC-257 melanoma 89.5% | M14 melanoma 74.9%

COC(=O)c1ccc2oc(NC(=O)c3ccc(Nc4ccc([N+](=O)[O-])cc4C)c([N+](=O)[O-])c3)nc2c1
inactive: NCI-H23 lung 95.9% | NCI-H226 lung 92.1% | NCI-H322M lung 101% | HOP-62 NSCLC 107% | NCI-H460 lung 101% | HOP-92 NSCLC 101% | NCI-H522 lung 94.4% | A549/ATCC NSCLC 100% | 786-0 renal 99.8% | COLO 205 colon 107% | DU-145 prostate 108% | K-562 leukemia 104% | MALME-3M melanoma 100% | MDA-MB-231 breast 105% | RXF 393 renal 103% | SF-268 CNS 97.9% | SF-295 CNS 98.8% | SF-539 CNS 96.1% | UACC-257 melanoma 103% | M14 melanoma 110%

FC(F)(F)c1ccc(-c2cn3nc(-c4c[nH]c5ccc(Br)cc45)sc3n2)cc1
inactive: NCI-H23 lung 85.8% | NCI-H226 lung 79.1% | NCI-H322M lung 85.5% | HOP-62 NSCLC 99.4% | NCI-H460 lung 100% | HOP-92 NSCLC 88% | NCI-H522 lung 91.6% | A549/ATCC NSCLC 99% | 786-0 renal 106% | COLO 205 colon 91.8% | DU-145 prostate 107% | K-562 leukemia 97.9% | MALME-3M melanoma 90.4% | MDA-MB-231 breast 88% | RXF 393 renal 118% | SF-268 CNS 113% | SF-295 CNS 95.2% | SF-539 CNS 101% | UACC-257 melanoma 107% | M14 melanoma 101%

O=C1OC(c2ccccc2)C(O)=C1c1ccccc1 (stereo not given)
inactive: NCI-H23 lung 115% | NCI-H226 lung 100% | NCI-H322M lung 130% | HOP-62 NSCLC 122% | NCI-H460 lung 113% | HOP-92 NSCLC 96.4% | NCI-H522 lung 110% | A549/ATCC NSCLC 86.6% | 786-0 renal 116% | COLO 205 colon 120% | DU-145 prostate 112% | K-562 leukemia 110% | MALME-3M melanoma 116% | MDA-MB-231 breast 104% | RXF 393 renal 111% | SF-268 CNS 96.4% | SF-295 CNS 109% | SF-539 CNS 102% | UACC-257 melanoma 95.2% | M14 melanoma 111%

N#C/C(=C\c1ccc(-c2cc(C(F)(F)F)ccc2Cl)o1)c1nc(-c2ccco2)cs1
inactive: NCI-H23 lung 93.7% | NCI-H226 lung 96.2% | NCI-H322M lung 103% | HOP-62 NSCLC 96.1% | NCI-H460 lung 102% | HOP-92 NSCLC 101% | NCI-H522 lung 85.3% | A549/ATCC NSCLC 108% | 786-0 renal 104% | COLO 205 colon 119% | DU-145 prostate 108% | K-562 leukemia 89.3% | MALME-3M melanoma 106% | MDA-MB-231 breast 93.1% | RXF 393 renal 112% | SF-268 CNS 99.7% | SF-295 CNS 101% | SF-539 CNS 99.3% | UACC-257 melanoma 112% | M14 melanoma 99.4%

O=C1OCC2=C1C(c1ccncc1)c1cc3c(cc1N2CCO)OCO3 (stereo not given)
inactive: NCI-H23 lung 99.6% | NCI-H226 lung 102% | NCI-H322M lung 98.3% | HOP-62 NSCLC 93.5% | NCI-H460 lung 101% | HOP-92 NSCLC 87.6% | NCI-H522 lung 91.2% | A549/ATCC NSCLC 98.9% | 786-0 renal 112% | COLO 205 colon 53.1% | DU-145 prostate 107% | K-562 leukemia 110% | MALME-3M melanoma 89.9% | MDA-MB-231 breast 101% | RXF 393 renal 99.3% | SF-268 CNS 97.7% | SF-295 CNS 102% | SF-539 CNS 101% | UACC-257 melanoma 99.5% | M14 melanoma 107%

O=S(=O)(Nc1ccc(NS(=O)(=O)c2ccccc2)c(Cl)c1)c1ccccc1
inactive: NCI-H23 lung 103% | NCI-H226 lung 102% | NCI-H322M lung 115% | HOP-62 NSCLC 110% | NCI-H460 lung 102% | HOP-92 NSCLC 95.3% | NCI-H522 lung 77.7% | A549/ATCC NSCLC 101% | 786-0 renal 103% | COLO 205 colon 114% | DU-145 prostate 109% | K-562 leukemia 95.4% | MALME-3M melanoma 103% | MDA-MB-231 breast 104% | RXF 393 renal 108% | SF-268 CNS 101% | SF-295 CNS 94.6% | SF-539 CNS 105% | UACC-257 melanoma 103% | M14 melanoma 101%

CCOC(=O)c1c(C)oc2ncnc(N3CCN(C(=S)Nc4ccccc4)CC3)c12
inactive: NCI-H23 lung 90.8% | NCI-H226 lung 87.2% | NCI-H322M lung 92.3% | HOP-62 NSCLC 87.2% | NCI-H460 lung 103% | HOP-92 NSCLC 83.3% | NCI-H522 lung 80.9% | A549/ATCC NSCLC 92% | 786-0 renal 97.8% | COLO 205 colon 104% | DU-145 prostate 101% | K-562 leukemia 85% | MALME-3M melanoma 99.9% | MDA-MB-231 breast 89.1% | RXF 393 renal 90.8% | SF-268 CNS 94.1% | SF-295 CNS 96% | SF-539 CNS 91.8% | UACC-257 melanoma 98% | M14 melanoma 104%

Cc1c(/C=C/[N+](=O)[O-])ccc2c1[nH]c1ccccc12
inactive: NCI-H23 lung 93.3% | NCI-H226 lung 54.3% | NCI-H322M lung 134% | HOP-62 NSCLC 106% | NCI-H460 lung 95.4% | HOP-92 NSCLC 90.6% | NCI-H522 lung 94.8% | A549/ATCC NSCLC 87.8% | 786-0 renal 73.2% | COLO 205 colon 82.2% | DU-145 prostate 99.3% | K-562 leukemia 91.6% | MALME-3M melanoma 135% | MDA-MB-231 breast 106% | RXF 393 renal 62.6% | SF-268 CNS 108% | SF-295 CNS 103% | SF-539 CNS 94.2% | UACC-257 melanoma 90% | M14 melanoma 37.7%

Cn1cc(-c2nonc2-c2cn(C)c3ccc(F)cc23)c2ccccc21
inactive: NCI-H23 lung 23.2% | NCI-H322M lung 40.2% | HOP-62 NSCLC 33.1% | HOP-92 NSCLC 54.6% | A549/ATCC NSCLC 24.5% | 786-0 renal 34.3% | DU-145 prostate 13.6% | MALME-3M melanoma 54.1% | MDA-MB-231 breast 25.6% | SF-268 CNS 43.3% | SF-295 CNS 26% | UACC-257 melanoma 60.6% | M14 melanoma 18.6%
active: NCI-H226 lung 5.33% | NCI-H460 lung 7.52% | NCI-H522 lung -8.4% | COLO 205 colon 5.23% | K-562 leukemia 9.9% | RXF 393 renal -13.4% | SF-539 CNS -25.4%

O=c1c2c3c(sc2nc(N/N=C/c2cn(-c4ccccc4)nc2-c2ccc(Cl)cc2)n1Cc1ccccc1)CCCC3
active: K-562 leukemia 3.49%
inactive: NCI-H23 lung 106% | NCI-H226 lung 102% | NCI-H322M lung 111% | HOP-62 NSCLC 98.5% | NCI-H460 lung 97.7% | HOP-92 NSCLC 74.2% | NCI-H522 lung 84.7% | A549/ATCC NSCLC 83.6% | 786-0 renal 95.2% | COLO 205 colon 109% | DU-145 prostate 116% | MALME-3M melanoma 115% | MDA-MB-231 breast 113% | RXF 393 renal 118% | SF-268 CNS 91.8% | SF-295 CNS 62.2% | SF-539 CNS 95.9% | UACC-257 melanoma 92% | M14 melanoma 98.1%
